PubChem BioAssay AID1159580 (chemical genetic matrix, 2015)
The campaign covered roughly 5,500 compounds. About 2,000 (36%) were called active. Another 18% or so got no clear call; they are omitted. Rule as the data show it: active = normalized growth mostly below about 0.91 (no sharp cut-off); inconclusive = no clear call, values can overlap the other calls; inactive = mostly above about 0.92. This is one part of the list.

Experiment: chemical genetic growth profiling, strain panel (AID 1159580);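 also: tested at 20 µM; growth read once vehicle control cultures reached saturation at 30 °C; 1 = growth at the plate median or of vehicle wells; lower values mean less growth of the strain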
Conditions: S. cerevisiae deletion strains, growth OD
[1] = locus YAL040C, strain CLN3, stronger effect = lower value
[2] = locus YCL061C, strain MRC1 (second series), stronger effect = lower value
[3] = locus YDR363W, strain ESC2, stronger effect = lower value
[4] = locus YER002W, strain NOP16, stronger effect = lower value
[5] = locus YGR229C, strain SMI1, stronger effect = lower value
[6] = locus YMR263W, strain SAP30, stronger effect = lower value
[7] = locus YNL128W, strain TEP1, stronger effect = lower value
[8] = locus YNL175C, strain NOP13, stronger effect = lower value
[9] = locus YNL197C, strain WHI3, stronger effect = lower value
[10] = locus YNL224C, strain SQS1, stronger effect = lower value
[11] = locus YNL322C, strain KRE1, stronger effect = lower value
[12] = locus YOR083W, strain WHI5 (second series), stronger effect = lower value
[13] = locus YPL055C, strain LGE1, stronger effect = lower value
[14] = locus YPL241C, strain CIN2, stronger effect = lower value
[15] = locus YMR307W, strain GAS1, stronger effect = lower value

Measured: normalized growth

O=C(Nc1cc(C(=O)Nc2ccc(S(=O)(=O)O)cc2S(=O)(=O)O)cc(C(=O)Nc2ccc(S(=O)(=O)O)cc2S(=O)(=O)O)c1)Nc1cc(C(=O)Nc2ccc(S(=O)(=O)O)cc2S(=O)(=O)O)cc(C(=O)Nc2ccc(S(=O)(=O)O)cc2S(=O)(=O)O)c1
inactive: locus YAL013W, strain DEP1, stronger effect = lower value 0.995 | [1] 1.01 | [2] 0.998 | locus YDR150W, strain NUM1, stronger effect = lower value 0.997 | [3] 0.954 | [4] 1.02 | locus YGR078C, strain PAC10, stronger effect = lower value 0.987 | [5] 0.995 | [6] 0.99 | [7] 1 | [8] 1.01 | [9] 1.01 | [10] 0.993 | [11] 1.02 | [12] 0.993 | [13] 0.968 | [14] 1.01

CC(C)(C)c1o[nH]c(=O)c1CC(N)C(=O)O (stereo not given)
inactive: [1] 1.03 | [2] 1.01 | [4] 1 | [15] 0.968 | [7] 1 | [8] 1 | [9] 0.991 | [10] 0.992 | [11] 0.997 | [12] 1 | [14] 1.02

CC1=C[C@@H]2c3cccc4[nH]cc(c34)C[C@H]2N(C)C1
inactive: [1] 0.988 | [4] 0.993 | locus YJR075W, strain HOC1, stronger effect = lower value 1 | [6] 0.996 | [15] 1.01 | [8] 1 | [9] 1.01 | [10] 0.987 | [12] 1

Clc1cc(I)cc(Cl)c1NC1=NCCN1
inactive: [1] 1.01 | [2] 1.01 | [3] 1.02 | [4] 1.01 | [15] 0.987 | [8] 1.01 | [9] 1.01 | [10] 1.01 | [12] 1.06 | [13] 0.986

N=S(=O)(O)Cc1noc2ccccc12
inactive: [1] 0.966 | [2] 1 | [3] 1.03 | [4] 1.01 | [5] 1.01 | [15] 1.01 | [7] 1.05 | locus YNL153C, strain GIM3, stronger effect = lower value 0.998 | [8] 0.996 | [9] 1.02 | [10] 1.01 | [12] 1 | [14] 1.01
